Results on 88 molecules are retold here after PubChem BioAssay AID652042 (Broad Institute, 2013).

Structures are written as SMILES. The campaign covered roughly 1,100 compounds. About 350 (32%) were called active. These entries were drawn from the full list. Entries with a potency or affinity are not part of this list. A number with no mark means an inactive call. How the calls were made is not given here.

This assay can be described thus: viability loss in CEM21 cells – cell-based, CellTiter-Glo luminescence, cherry-picked, cytotoxicity control for viral fusion inhibitor project, dose response (AID 652042). To be noted: CellTiter-Glo ATP luminescence, 24 h; series mostly up to 35 µM; activity change, negative = cytotoxicity: at the top concentration. (ATP-based viability assays read luminescence as a measure of living cells.)
Regarding `CC(C)NC(=O)Nc1ccc2c(c1)CC(=O)N([C@H](C)CO)C[C@H](C)[C@H](CN(C)S(=O)(=O)c1cccs1)O2`, the “activity change, negative = cytotoxicity” value was 1.85%.
Then `C[C@H](CO)N1C[C@H](C)[C@H](CN(C)S(=O)(=O)c2ccccc2)Oc2ccc(NC(=O)Nc3ccccc3)cc2CC1=O`, with -19.4%; and `COc1ccc(NC(=O)Nc2ccc3c(c2)CC(=O)N([C@@H](C)CO)C[C@H](C)[C@H](CN(C)S(=O)(=O)c2cccs2)O3)cc1`, with -13.2%.
Then `COc1ccc(S(=O)(=O)Nc2ccc3c(c2)CC(=O)N([C@H](C)CO)C[C@H](C)[C@H](CN(C)S(=O)(=O)c2ccc(F)cc2)O3)cc1`, with -0.109%; and `C[C@H](CO)N1C[C@H](C)[C@H](CN(C)CC2CC2)Oc2ccc(NC(=O)Nc3ccc4c(c3)OCO4)cc2CC1=O`, with -1.32%.
For `C[C@H](CO)N1C[C@H](C)[C@H](CN(C)S(=O)(=O)c2ccc(Cl)cc2)Oc2ccc(NC(=O)Nc3ccc4c(c3)OCO4)cc2C1=O`, the “activity change, negative = cytotoxicity” value was -8.62%.
Then `COc1ccc(CN(C)C[C@@H]2Oc3ccc(NC(=O)Nc4ccc(OC)cc4)cc3C(=O)N([C@H](C)CO)C[C@@H]2C)cc1`, with -7.84%; and `C[C@H]1CN([C@@H](C)CO)C(=O)c2cc(NC(=O)Nc3ccc4c(c3)OCO4)ccc2O[C@H]1CN(C)S(=O)(=O)c1ccc(F)cc1`, with -0.195%.
Then `COc1ccc(Cl)cc1CC1(C)C(=O)Nc2ccc(S(=O)(=O)NC3CCCCC3)cc21` (stereo not drawn), with -10.2%.
The same measure for `O=C(c1ccccc1)N1CCC(c2nc(-c3ccc(S(=O)(=O)NCC4CCCO4)cc3)no2)CC1` (stereo not drawn): -19.1%; for `CC1CCN(C(=O)c2ncn3c2C(=O)N[C@H](C)C3)CC1`: -0.958%; for `Cc1nc2ncnn2c(N2CCCC(C(=O)Nc3ccc4c(c3)CCC4)C2)c1C` (stereo not drawn): -9.92%.
Consider `O=C(Nc1ccc2c(c1)CCC2)C1CCN(c2c3c(nc4ncnn24)CCC3)CC1`, for which the “activity change, negative = cytotoxicity” value was -17.5%.
The same measure for `Oc1ccc(CNc2ccccc2F)c2cccnc12`: -29.9%; for `N#C/C(=N\Nc1ccc(Cl)cc1)C(=O)c1ccccc1`: -32.3%.
For the molecule `O=C1c2cccc(OCc3ccc(F)cc3)c2CCN1Cc1ccccc1`, the “activity change, negative = cytotoxicity” value is -13.1%.
The same measure for `NC(=S)c1ccc(OCCCc2ccccc2)cc1`: -14.8%.
Then `C[C@@]12C(=O)N(CCc3c[nH]c4ccccc34)CC(=O)N1[C@H]1c3ccccc3OC[C@@H]1[C@@H]2c1ccccc1`, with -17.1%; and `C[C@@]12C(=O)N(CC3CCCO3)CC(=O)N1[C@H]1c3cc(Cl)ccc3OC[C@@H]1[C@@H]2c1ccccc1` (stereo partly drawn), with -8.94%; and `COC(=O)CCn1nnc(-c2ccc(C(C)C)cc2)n1`, with 6.71%.
On to `COCC(=O)Nc1ccc2c(c1)C(=O)N(C)[C@H]1CC[C@H](CC(=O)NC3CCCC3)O[C@H]1CO2`, for which the “activity change, negative = cytotoxicity” value is -2.95%.
`CC1=CC(C)(C)N(C(=O)c2ccccc2)c2ccc(C)cc21`: the “activity change, negative = cytotoxicity” value was -13.1%.
The same measure for `COCC(=O)Nc1ccc2c(c1)C(=O)N(C)C[C@@H](OC)[C@@H](C)CN(C)[C@H](C)CO2`: -2.08%; for `CCOC1=C2[C@@H](CN(S(=O)(=O)c3ccccc3C)[C@H]2c2ccc(Cl)cc2)[C@H]2C(=O)NC(=O)[C@H]2C1`: 7.02%; for `Cc1sc2ncnc(N3CCC(C(=O)Nc4cc(S(C)(=O)=O)ccc4Cl)CC3)c2c1C`: -1.01%.
Then `COC(=O)C1=C(C)N(CC2CC2)C(=O)N[C@H]1c1ccc(Br)cc1`, with -13.3%; and `O=C(NCc1ccco1)c1ccc(Cn2c(=O)c3sccc3n(Cc3cccc(F)c3)c2=O)cc1`, with -4.41%; and `CC[C@@]1(C(=O)OC)N[C@H](CN(C)C(=O)COc2ccccc2)[C@@H]2C(=O)N(Cc3ccccc3)C(=O)[C@@H]21`, with 1.91%.
Then `C[C@H]1CN([C@@H](C)CO)C(=O)Cc2cc(N(C)C)ccc2O[C@H]1CN(C)Cc1ccc(Cl)c(Cl)c1`, with -11.3%; and `C[C@@H]1CN([C@@H](C)CO)C(=O)c2cc(C3=CCCC3)cnc2O[C@@H]1CN(C)Cc1ccc(C(=O)O)cc1`, with -7.71%; and `C=C(C)c1cccc(C(C)(C)NC(=O)Nc2ccc(Cl)cn2)c1`, with 0.575%.
As for `O=C(NCc1ccccc1)c1ccc(C(=O)NCc2ccccc2)cc1`, the “activity change, negative = cytotoxicity” value is -1.78%.
With `Cc1ncccc1C(=O)N1CCCC(C(=O)c2ccc3c4c(cccc24)CC3)C1` (stereo not drawn), the “activity change, negative = cytotoxicity” value is -1.97%.
Then `CCOc1ccc(N(C)S(=O)(=O)c2cc(-c3cc(C)no3)ccc2C(C)C)cc1`, with -27.4%; and `COc1ccc(NC(=O)c2ccc(Cl)c(S(=O)(=O)N3CCc4ccccc4C3)c2)cn1`, with -19.1%; and `Cc1ccc(NC(=O)c2ccc(CN3CCc4ccccc4C3)cc2)cc1`, with -25.9%.
For `Cc1ccc2c(c1)c1c3n2CCN(CCC#N)C3CCC1` (stereo not drawn), the “activity change, negative = cytotoxicity” value is 1.35%.
Take `CC(CCc1ccco1)NC(=O)CCc1nnc2ccc(NCc3ccccc3Cl)nn12` (stereo not drawn): the “activity change, negative = cytotoxicity” value is -16.5%.
Then `Cc1ccc(S(=O)(=O)N2CCC(=O)N(CCOC(=O)Nc3cccc(Cl)c3)CC2)cc1`, with -2.62%; and `COc1ccccc1Oc1ccc(S(=O)(=O)NCc2ccccn2)cc1`, with -8.66%; and `COc1ccc(C)cc1NC(=O)CCNS(=O)(=O)c1ccc2c(c1)CC(C)N2C(C)=O` (stereo not drawn), with 9.67%.
Then `O=C(C[C@H]1C[C@@H]2c3cc(NC(=O)C4CCOCC4)ccc3O[C@@H]2[C@@H](CO)O1)NCc1ccccc1F`, with -3.22%; and `CC(C)CCN(N=O)[C@@H](Cc1ccccc1)CN(N=O)[C@@H](Cc1ccccc1)CN(C)N=O`, with -15.3%; and `COc1ccc(-c2cc(=O)oc3c(C)c(O)ccc23)cc1`, with -5.8%.
The same measure for `O=C(NCCc1ccccc1)c1ccc2c(c1)OCCO2`: -9.04%.
In the case of `C=C1CCN([C@@H](Cc2ccccc2)C(=O)NCCC(C)C)S(=O)(=O)c2ccccc21`, the “activity change, negative = cytotoxicity” value is -5.67%.
Regarding `CSCCC(NS(=O)(=O)c1ccc2c(c1)oc(=O)n2C)C(=O)NC1CCCc2ccccc21` (stereo not drawn), the “activity change, negative = cytotoxicity” value is 4.91%.
The same measure for `CC(=O)c1ccc([C@H]2C[C@@]34CN(C(=O)OC(C)(C)C)S(=O)(=O)[C@H]3C[C@H]2O4)cc1`: 2.58%; for `CN(C)CC(=O)Nc1ccc2c(c1)[C@H]1C[C@@H](CC(=O)NCCc3ccccc3)O[C@H](CO)[C@H]1O2`: -2.04% [at 30 µM]; for `O=C(Nc1cccc(C(=O)O)c1)Nc1ccc2c(c1)OCO2`: -7.93%.
The same measure for `COc1ccc(NC(=O)C2CCCN2S(=O)(=O)c2ccc3c(c2)CCC(=O)N3)cc1Cl` (stereo not drawn): -0.458%.
The same measure for `O=C(COc1ccc(-n2cnnn2)cc1)Nc1ccc(F)c(F)c1`: 3.75%; for `Cn1cccc1C(=O)OCC(=O)NCCc1ccc(S(N)(=O)=O)cc1`: 6%.
With `Cc1cc2c3c(c1)C1(SCC(=O)N1c1ccc(F)cc1)C(=O)N3C(C)(C)CC2C` (stereo not drawn), the “activity change, negative = cytotoxicity” value was -0.52% [at 16 µM].
With `CCN(CC)S(=O)(=O)c1cc(NC(=O)C(=O)c2c(-c3ccccc3)cc3ccccn23)ccc1C`, the “activity change, negative = cytotoxicity” value is -16%.
The same measure for `CC(C)N(Cc1nc(-c2ccccc2)no1)C(=O)CN(C)S(=O)(=O)c1ccc(Br)cc1`: -16%; for `COc1cccc(S(=O)(=O)N[C@H]2CC[C@H](CC(=O)NCc3ccncc3)O[C@@H]2CO)c1`: 1.11%.
`O=C(C[C@H]1C=C[C@@H](NC(=O)Nc2ccccc2F)[C@@H](CO)O1)NCc1ccc(Cl)cc1`: the “activity change, negative = cytotoxicity” value was -7.24%.
On to `O=C(NCC[C@@H]1CC[C@@H](NS(=O)(=O)c2ccccc2F)[C@@H](CO)O1)c1ccc(F)cc1`, for which the “activity change, negative = cytotoxicity” value is -1.41%.
Regarding `O=C(C[C@H]1CC[C@@H](NC(=O)Nc2ccccc2F)[C@@H](CO)O1)NCc1ccc(Cl)cc1`, the “activity change, negative = cytotoxicity” value is 0.724%.
The same measure for `O=C(C[C@@H]1CC[C@@H](NC(=O)c2ccncc2)[C@H](CO)O1)NCCc1ccncc1`: -1.24%; for `COc1cccc(CNC(=O)C[C@@H]2C=C[C@H](NC(=O)C3CCC3)[C@H](CO)O2)c1`: 0.694%; for `COC(=O)[C@@]1(C)[C@H]2C(=O)N(Cc3ccccc3)C(=O)[C@H]2[C@H]2CN=C(SCc3ccc(C#N)cc3)N21`: -13.8%.
Then `CN(C[C@H](Cc1ccccc1)N(C[C@H](c1ccccc1)N(CCc1ccccc1)N=O)N=O)N=O`, with -4.42%; and `N#Cc1ccc(C(c2nnnn2CCc2ccccc2)N2CCCCCC2)cc1` (stereo not drawn), with -20.5%; and `Cc1ccc(C(c2nnnn2CS(=O)(=O)c2ccc(C)cc2)N2CCCC2)cc1` (stereo not drawn), with -1.57%.
Then `COc1ccc(NC(=O)Nc2ccc3c(c2)C(=O)N([C@@H](C)CO)C[C@H](C)[C@H](CN(C)Cc2ccncc2)OCCCC[C@H](C)O3)cc1`, with -11.8%.
Take `Cc1ccc(C(C(=O)NC2CCCCC2)N(C(=O)c2csnn2)C2CCCC2)o1` (stereo not drawn): the “activity change, negative = cytotoxicity” value is 4.56% [at 16 µM].
Take `Cc1ccc(-c2nnn(CC(=O)N(CC3CCCO3)C(C(=O)NC3CCCCC3)c3ccc(F)cc3)n2)o1` (stereo not drawn): the “activity change, negative = cytotoxicity” value is -2.01%.
The same measure for `COc1ccc(NC(=O)CN2CCC(C(N)=O)(N3CCCCC3)CC2)cc1`: 5.51%; for `CC1CCN(C(=O)c2ncn3c2C(=O)N[C@@H](C)C3)CC1`: -5.66%; for `COc1ccc(-c2cc(C3CCN(c4cc(Cl)nc(N)n4)CC3)[nH]n2)cc1`: -13.3%.
As to `CCOc1ccc(OCc2cccc(C(=O)N/N=C/c3cccnc3)c2)cc1`, the “activity change, negative = cytotoxicity” value is -2.87%.
The same measure for `Cc1ccc(S(=O)(=O)N(C)C)cc1NC(=O)COc1ccccc1C(=O)Nc1ccccc1`: -16.9%; for `CC(c1nc2ccccc2c(=O)[nH]1)N(C)CCOc1ccc(Cl)cc1` (stereo not drawn): -7.82%; for `Cc1ccccc1CCN(C(=O)c1csnn1)C(C(=O)NC1CCCC1)c1ccncc1` (stereo not drawn): -5.49%.
Then `CC(C)CCN(C(=O)c1csnn1)C(C(=O)NC1CCCC1)c1ccc(F)cc1` (stereo not drawn), with -7.24%.
The same measure for `COc1cc(NC2c3ccccc3C(=O)N2Cc2ccccc2)cc(OC)c1OC` (stereo not drawn): 3.26%.
Turning to `CCOC(=O)c1ccc(NC2c3ncccc3C(=O)N2Cc2ccc(F)cc2)cc1` (stereo not drawn), the “activity change, negative = cytotoxicity” value is -4.33%.
Consider `COc1ccc(-c2cc(=O)oc3c(C)c(O)c(CN(C)C)cc23)cc1`, for which the “activity change, negative = cytotoxicity” value was 5.55%.
In the case of `COc1ccc(S(=O)(=O)NNC(=O)C2Cc3c(ccc4ccccc34)O2)cc1` (stereo not drawn), the “activity change, negative = cytotoxicity” value was -11.3%.
Then `CN(C)S(=O)(=O)c1ccc(N2CCCC2)c(C(=O)NCCc2ccc(F)cc2)c1`, with -0.85%.
The same measure for `CC(C)n1c(NCCc2ccccc2)nc2c1c(=O)n(C)c(=O)n2C`: -25.5%; for `CC[C@]1(C(=O)OC)[C@H]2C(=O)N(Cc3ccccc3)C(=O)[C@H]2[C@H]2CN=C(SCc3ccc(C)cc3)N21`: -9.52%.
Then `COc1ccc(OC)c(CN2C(=O)c3ccccc3C2c2nnnn2-c2c(C)cccc2C)c1` (stereo not drawn), with -7.17%; and `COc1ccc(CCN2C(=O)c3[nH]nc(-c4ccccc4O)c3C2c2ccc(C)cc2)cc1OC` (stereo not drawn), with -12.2%; and `COCc1[nH]nc2c1C(c1ccc(F)cc1)N(Cc1ccccc1)C2=O` (stereo not drawn), with -2.79%.
Consider `COc1ccc(CCN2C(=O)c3[nH]nc(-c4ccccc4O)c3C2c2cccc(O)c2)cc1OC` (stereo not drawn), for which the “activity change, negative = cytotoxicity” value is -2.82%.
